Data taken from PubChem BioAssay (NCI).
The panel holds about 83,000 compounds, 20% with a hit somewhere; the sample as a whole holds those more often.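 The test compound was applied at a single concentration to cells in 96-well plates for 48 hours, and percent growth was recorded.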 Values without a mark were called inactive. Calls of active or inactive are those of the source. How the source made its calls: active means growth percent below 10; inactive means the rest.

Experiments:
Test in all cases: NCI-60 one-dose screen, 48 h (100 = growth as untreated, 0 = no growth, -100 = all killed)
Conditions in all cases: 10 µM unless noted
DU-145 prostate = system: DU-145 prostate
K-562 leukemia = system: K-562 leukemia
MALME-3M melanoma = system: MALME-3M melanoma
MDA-MB-231 breast = system: MDA-MB-231 breast
RXF 393 renal = system: RXF 393 renal
SF-268 CNS = system: SF-268 CNS
SF-295 CNS = system: SF-295 CNS
SF-539 CNS = system: SF-539 CNS
UACC-257 melanoma = system: UACC-257 melanoma
M14 melanoma = system: M14 melanoma
HCT-15 colon = system: HCT-15 colon
HT29 colon = system: HT29 colon
SNB-75 CNS = system: SNB-75 CNS
SNB-19 CNS = system: SNB-19 CNS
U251 CNS = system: U251 CNS
PC-3 prostate = system: PC-3 prostate
SK-MEL-5 melanoma = system: SK-MEL-5 melanoma
UACC-62 melanoma = system: UACC-62 melanoma
LOX IMVI melanoma = system: LOX IMVI melanoma
SK-MEL-28 melanoma = system: SK-MEL-28 melanoma

Row | SMILES | growth (DU-145 prostate) | growth (K-562 leukemia) | growth (MALME-3M melanoma) | growth (MDA-MB-231 breast) | growth (RXF 393 renal) | growth (SF-268 CNS) | growth (SF-295 CNS) | growth (SF-539 CNS) | growth (UACC-257 melanoma) | growth (M14 melanoma) | growth (HCT-15 colon) | growth (HT29 colon) | growth (SNB-75 CNS) | growth (SNB-19 CNS) | growth (U251 CNS) | growth (PC-3 prostate) | growth (SK-MEL-5 melanoma) | growth (UACC-62 melanoma) | growth (LOX IMVI melanoma) | growth (SK-MEL-28 melanoma)
1 | COc1cccc(-c2nn(-c3ccccc3)cc2-c2ccnc(NCCCNC(=O)c3ccccc3)c2)c1 | 64.7% | 11.2% | 57.5% | 45.9% | 63.3% | 66.2% | 51.5% | 80.2% | 40.7% | 33.3% | 33% | 8.81% (active) | 60.1% | 70.4% | 43.3% | 26.2% | 5.44% (active) | 33.8% | 66.1% | 67.8%
2 | C=CCNc1nc(NN2C(=O)c3cccc4cccc(c34)C2=O)nc(-n2cnc3ccccc32)n1 | 97.9% | 9.94% (active) | 93.5% | 68.3% | 50.3% | 65% | 76.5% | 50.4% | 102% | 97.9% | 66.7% | 88.9% | 39.2% | 83.7% | 63.3% | 67.1% | 64.9% | 77.2% | 77.8% | 103%
3 | CNC(=O)CCN1CCN(CC/C=C2\c3ccccc3Sc3ccc(Cl)cc32)CC1 | 90.5% | 32.4% | 98% | 102% | 21.6% | 77.5% | 98.5% | 97.3% | -30.9% (active) | 81.3% | 63.2% | 58.2% | 74.3% | 98.6% | 77.8% | 8.82% (active) | 79.6% | 60.4% | 72% | -51.5% (active)
4 | COc1cccc(-c2nc3sccn3c2-c2ccnc(NCCNS(=O)(=O)c3ccc(C(F)(F)F)cc3)c2)c1 | 49.4% | 25.7% | 42.2% | 70.1% | 34% | 35.8% | 27.7% | 53.7% | 39.2% | 38.4% | 33% | 35.7% | 38.1% | 56.5% | 42.1% | 16.8% | 14.9% | 38.9% | 46.3% | 57.8%
5 | Cc1cc(O)c(C2=NN(c3ccc(S(N)(=O)=O)cc3)C(c3ccccc3Cl)C2)cc1Cl (stereo not given) | 4.85% (active) | -18% (active) | 34.9% | 20% | -11.7% (active) | 11.6% | 63% | 41.9% | 65.2% | -11.9% (active) | 34.8% | 0.516% (active) | 41.7% | 58.1% | 7.79% (active) | 10.9% | 36.5% | 45.1% | -83.7% (active) | 63.2%
6 | O=C(/C=C/c1ccco1)c1ccc(Nc2nc(Nc3ccc(F)cc3)nc(Nc3ccc(Cl)cc3)n2)cc1 | 77% | 67.4% | 75.1% | 55.1% | 35.6% | 80.2% | 65.4% | 102% | 101% | 84.5% | 78.5% | 61.8% | 62.5% | 107% | 73.2% | 72.7% | 73.8% | 81.7% | 74.7% | 60.3%
7 | O=C(Nc1cccc2c(O)c(N=Nc3ccc(S(=O)(=O)Nc4nccs4)cc3)cc(N=Nc3ccc(S(=O)(=O)Nc4nccs4)cc3)c12)C(Cl)Cl | 33.8% | 143% | 138% | 92.3% | 71.2% | 66.2% | 78.2% | 86.6% | 80.6% | 110% | 60.2% | 62.8% | 83% | 73.6% | 63.1% | 15.7% | 85.2% | 89% | 66.7% | 82.9%
8 | COc1ccc2nc(NNC(=O)c3cnccn3)c3cccn3c2c1 | 1.09% (active) | 4.97% (active) | -6.33% (active) | 5.83% (active) | 41.2% | 9.31% (active) | 2.1% (active) | -19.7% (active) | -8.01% (active) | -37.5% (active) | -19.5% (active) | 10% | 25.3% | 6.9% (active) | 0.414% (active) | 16.5% | 0.958% (active) | -34.2% (active) | -36.3% (active) | 11.7%
9 | COc1cc(/C=C/C(=O)c2cccc(-n3cc(-c4ccccc4)[nH]c3=O)c2)ccc1O | 81.1% | 20.9% | 90.8% | 90.3% | 20% | 66.5% | 65.7% | 85.7% | 68.8% | 84.7% | 22.2% | 44.5% | 46.8% | 90.5% | 16.6% | 61.3% | 68.5% | 69.8% | 18.7% | 70.2%
10 | COC(=O)c1c2c(c(C)[n+]([O-])c1C)C(=O)C(NCc1ccc(F)cc1)=CC2=O | 42.5% | 9.12% (active) | -95.7% (active) | 1.94% (active) | 56.9% | 23% | 69.1% | 0.757% (active) | -36.8% (active) | 2.89% (active) | 14% | 7.24% (active) | 128% | 3.72% (active) | -13.9% (active) | 3.57% (active) | -47.9% (active) | -35.5% (active) | 20.3% | 72.4%
11 | CCN1C(=O)N(CC)C2C1NN=c1s/c(=C\c3cccs3)c(=O)n12 (stereo not given) | 10.4% | 14.5% | 49.1% | 7.14% (active) | 11.5% | 59.3% | 19.3% | -3.34% (active) | 74.4% | 8.36% (active) | 16.5% | 60.2% | 16.6% | 37% | 19.8% | 21.9% | -4.97% (active) | 38% | 23.1% | 58.3%
12 | COc1nc2c(c(=O)n1C)CN(c1ccccc1)C(=O)CN2C | 66.3% [100 µM] | 55.2% [100 µM] | 74.3% [100 µM] | 47.5% [100 µM] | 60.4% [100 µM] | 63.4% [100 µM] | 50.7% [100 µM] | 60.8% [100 µM] | 73.6% [100 µM] | 68% [100 µM] | 52.7% [100 µM] | 62.3% [100 µM] | 45% [100 µM] | 57.4% [100 µM] | 62.6% [100 µM] | 37.7% [100 µM] | 48.4% [100 µM] | 43.9% [100 µM] | 70.3% [100 µM] | 90.4% [100 µM]
13 | Cc1c(C(=O)N[C@@H](Cc2ccccc2)C(=O)C(=O)NCCc2ccccc2)[nH]c2ccccc2c1=O | 101% | 91.7% | 103% | 97.7% | 112% | 98.6% | 103% | 102% | 101% | 110% | 102% | 105% | 88.7% | 98% | 99.6% | 93.8% | 97.8% | 92.1% | 97.8% | 105%
14 | COc1cc(-c2nc(N3CCN(C)CC3)c3ccccc3n2)cc(OC)c1OC | 82.4% | 44.8% | 63.8% | 61.2% | 51.4% | 56.8% | 28.6% | 39.3% | 58.2% | 42% | 56.9% | 49.5% | 15.7% | 85.2% | 60.2% | 52.8% | 47% | 18.2% | 44.3% | 59.5%
15 | COc1ccc2cc(-c3cc(OC)c(OC)c(OC)c3)c(=O)oc2c1 | 101% | 27.7% | 65.1% | 60.8% | 84.9% | 89.7% | 71.4% | 80.2% | 54.9% | 38.6% | 50% | 44.3% | 65% | 80.3% | 70.7% | 69.2% | 79.5% | 42% | 73.5% | 78.5%
